# Unmarked numbers belong to inactive results. Results filed as inconclusive are left out. Activity calls are given as the source filed them. Calls follow the shape of the dose curve; as a rule, active = well fitted curve in the direction sought with a large enough effect; inconclusive = small, poorly fitted or top-dose-only effect, or another doubt; inactive = no such curve, though single readings can be large; an effect the other way counts as inactive or inconclusive.
# Molecular target: Parathyroid hormone/parathyroid hormone-related peptide receptor (Homo sapiens) (UniProt Q03431)
# Sequence (Q03431 whole entry, looked up): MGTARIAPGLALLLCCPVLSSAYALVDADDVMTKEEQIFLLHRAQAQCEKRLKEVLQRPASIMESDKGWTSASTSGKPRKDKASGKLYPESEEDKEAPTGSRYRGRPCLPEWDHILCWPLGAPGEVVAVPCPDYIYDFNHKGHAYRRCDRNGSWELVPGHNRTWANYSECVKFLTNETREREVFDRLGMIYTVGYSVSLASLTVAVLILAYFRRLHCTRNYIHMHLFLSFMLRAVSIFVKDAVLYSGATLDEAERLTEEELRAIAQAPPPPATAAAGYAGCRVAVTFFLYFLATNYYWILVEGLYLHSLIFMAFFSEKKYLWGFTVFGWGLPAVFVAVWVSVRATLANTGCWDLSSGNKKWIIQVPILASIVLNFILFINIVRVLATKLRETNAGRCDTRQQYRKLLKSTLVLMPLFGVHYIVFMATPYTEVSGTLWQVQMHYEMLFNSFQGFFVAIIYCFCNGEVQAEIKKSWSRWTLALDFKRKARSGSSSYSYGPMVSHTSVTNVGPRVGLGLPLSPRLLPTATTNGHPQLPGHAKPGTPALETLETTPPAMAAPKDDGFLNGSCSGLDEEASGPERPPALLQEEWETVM
# Experiment: qHTS for PTHR1 Agonists: Optimization Screen against the NCGC LOPAC library (AID 1347079);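 also: GloSensor cAMP luminescence in HEK-293 GP2 cells expressing human PTHR1 with IBMX; 0% is about no effect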
# Settings: HEK293 GP2 PTHR1 GloSensor cAMP luminescence, 1 h; series mostly up to 57.1 µM; activation: at the top concentration
# Method in brief: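 Compounds were tested across a qHTS titration. PTHR1-expressing GP2 cells report cAMP rises via GloSensor luminescence after 1 hr compound exposure at 37C with IBMX present.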
SMILES,activation [%],Potency
NC[C@@H]1O[C@H](C23CC4CC(CC(C4)C2)C3)Cc2c1ccc(O)c2O,-20.2,
Fc1ccc(C(OCCCc2cnc[nH]2)c2ccc(F)cc2)cc1,-56.2,
CC(C)NC[C@@H](O)c1ccc(O)c(O)c1,108,
O=C1C(SCCO)=C(SCCO)C(=O)c2ccccc21,-24.9,
O=C(/C=C/c1ccc(O)cc1)c1ccc(O)cc1O,-4.71,
CN(C)c1nc(N)c(C(=O)N=C(N)N)nc1Cl,4.36,
O=Nc1ccc2oc(=O)ccc2c1,-3.4,
CCCCCCCCCCCCCCCC(=O)OC(CC(=O)O)C[N+](C)(C)C (stereo not given),-36.2,
CC(N)C(=O)OC(C)(C)Cc1ccc(Cl)cc1 (stereo not given),-34.4,
CN1CCc2ccccc2Cc2[nH]c3ccccc3c2CC1,-15.6,
O=C(c1ccc(Cl)cc1)N1CCN(c2ccc([N+](=O)[O-])c3ncccc23)CC1,1.4,
O=C(O)c1cc([N+](=O)[O-])ccc1NCCCc1ccccc1,-5.19,
CN1CC(=O)N/C1=N/C(=O)Nc1cccc(Cl)c1,-5.15,
COc1cccc(OC)c1OCCNCC1COc2ccccc2O1 (stereo not given),10.9,
O=C1NC(=O)/C(=C/c2ccc3nccnc3c2)S1,31,
O=c1[nH]c2cc([N+](=O)[O-])c([N+](=O)[O-])cc2[nH]c1=O,-17.6,
Cn1ncc(S(=O)(=O)Cc2ccccc2)c(Br)c1=O,-32.8,
NC(N)=NC(=O)c1nc(Cl)c(N2CCCCCC2)nc1N,-20.1,
CCC1C(=O)OCC1Cc1cncn1C (stereo not given),,inactive
COc1ccc(NC(=O)/C=C/c2ccc(Cl)cc2)cc1,-36.6,
OCC1O[C@H](O)C(Cl)C(O)C1O (stereo not given in full),1.74,
O=C1/C(=C/c2ccsc2)CC/C1=C\c1cccs1,-18.6,
CSc1ccccc1N1CCN(CCCCCC(=O)NC2CCCc3ccccc32)CC1 (stereo not given),16.3,
O=[N+]([O-])c1ccc(CSc2ncnc3c2ncn3[C@@H]2O[C@H](CO)[C@@H](O)[C@H]2O)cc1,-13.2,
CCOC(=O)N1CCN(/[N+]([O-])=N/Oc2ccc([N+](=O)[O-])cc2[N+](=O)[O-])CC1,-26.7,

# Tested on: not listed separately
# Experiment: qHTS of pediatric cancer cell lines to identify multiple opportunities for drug repurposing: Primary screen for TC32 cells (AID 1347089); also: % is scaled to controls: 0 for no effect and ±100 for the full control effect; nearly all actives have a fitted effect of over 60% in size
# Settings: TC32 Ewing sarcoma viability, CellTiter-Glo luminescence, 48 h; series mostly up to 45.8 µM; activity change, negative = cytotoxic: at the top concentration
# Method in brief: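 qHTS, TC32, 48 h drug treatment, CellTiter-Glo luminescence as a proxy for metabolically active cells; primary top concentration 46 µM (MIPE 11-pt, NPC 8-pt); confirmatory 11-pt.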
row,SMILES,"activity change, negative = cytotoxic [%]"
1,CC(N)C(=O)OC(C)(C)Cc1ccc(Cl)cc1 (stereo not given),-5.69
2,CN1CC(=O)N/C1=N/C(=O)Nc1cccc(Cl)c1,10.8
3,CCC1C(=O)OCC1Cc1cncn1C (stereo not given),12.3

# Tested on: not listed separately
# Experiment: qHTS of pediatric cancer cell lines to identify multiple opportunities for drug repurposing: Primary screen for DAOY cells (AID 1347090);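 also: plate controls were DMSO for no effect and bortezomib for full effect; nearly all actives have a fitted effect of over 55% in size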
# Settings: DAOY medulloblastoma viability, CellTiter-Glo luminescence, 48 h; series mostly up to 46 µM; activity change, negative = cytotoxic: at the top concentration
# Method in brief: (§1)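 Eight- or eleven-point concentration series, 48 h treatment at 37 degrees C in growth media; readout CellTiter-Glo luminescence. Potency and efficacy were taken from the concentration-response curves.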
row,SMILES,"activity change, negative = cytotoxic [%]"
1,CC(N)C(=O)OC(C)(C)Cc1ccc(Cl)cc1 (stereo not given),-0.353
2,CN1CC(=O)N/C1=N/C(=O)Nc1cccc(Cl)c1,2.77
3,CCC1C(=O)OCC1Cc1cncn1C (stereo not given),13.3

# Tested on: not listed separately
# Experiment: qHTS of pediatric cancer cell lines to identify multiple opportunities for drug repurposing: Primary screen for SJ-GBM2 cells (AID 1347091);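 also: plate controls were DMSO neutral control for no effect and bortezomib for full effect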
# Settings: SJ-GBM2 viability, CellTiter-Glo luminescence, 48 h; series mostly up to 46 µM; activity change, negative = cytotoxic: at the top concentration
# Method in brief: as §1
row,SMILES,"activity change, negative = cytotoxic [%]"
1,CC(N)C(=O)OC(C)(C)Cc1ccc(Cl)cc1 (stereo not given),3.58
2,CN1CC(=O)N/C1=N/C(=O)Nc1cccc(Cl)c1,28.7
3,CCC1C(=O)OCC1Cc1cncn1C (stereo not given),9.18

# Tested on: not listed separately
# Experiment: qHTS of pediatric cancer cell lines to identify multiple opportunities for drug repurposing: Primary screen for A673 cells (AID 1347092); also: % is scaled to controls: 0 for no effect and ±100 for the full control effect; nearly all actives have a fitted effect of over 45% in size
# Settings: A673 Ewing sarcoma viability, CellTiter-Glo ATP luminescence, 48 h; series mostly up to 46 µM; activity change, negative = cytotoxic: at the top concentration
# Method in brief: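 Luminescence from CellTiter-Glo, taken after 15 min at room temperature, served as the proxy for metabolically active cells following 48 h treatment. Both potency and efficacy were taken from curves fitted to the titration data.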
row,SMILES,"activity change, negative = cytotoxic [%]"
1,CC(N)C(=O)OC(C)(C)Cc1ccc(Cl)cc1 (stereo not given),-10.4

# Source: PubChem BioAssay (NCATS)
